The values below come from PMC5540273 (PLoS ONE, 2017).

Among the test systems are STK36; STK39; SYK; SgK110; TAOK1; TAOK2; TAOK3; TBK1; TEC; TESK1; TGFBR1; TGFBR2; TIE1; TLK1; TLK2; TNIK; TNK1; TNK2.
Details in all cases: concentration: 1 μM, replicates: in singlicate; n = 1
The next assay has as its system T1, TAK1.
T1 construct: gene MAP3K7

For the next assay, the system named is T2, TIE2.
T2 construct: gene TEK
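Also: KINOMEscan kinase panel screen.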

In the case of `c1ccc(Oc2ccc(Nc3ccnc4cc(-c5ccc(CNCCN6CCOCC6)o5)ccc34)cc2)nc1` [GW567145], the “%Inh” value in the assay with STK36 turned out to be 0%; in the assay with STK39, 1%; with SYK it was 14%; in the assay with SgK110, 0%; with TAK1, 0%; with TAOK1, 0%. The “%Inh” value worked out at 0% in the assay on TAOK2; 0% with TAOK3; 1% in the assay with TBK1; 39% in the assay with TEC; 3% in the assay with TESK1; 0% in the assay on TGFBR1. Also, the “%Inh” value in the assay with TGFBR2 turned out to be 0%; in the assay with TIE1, 0%; with TIE2 it was 0%; with TLK1, 0%; with TLK2, 0%; in the assay with TNIK, 30%. Further, the results for the “%Inh” value in the assay with TNK1 and with TNK2 were 27% and 37%, respectively.

Turning to `O=C(Nc1cccc(Oc2ccc3nc(NC(=O)C4CC4)cn3n2)c1)c1ccccc1C(F)(F)F`, the “%Inh” value in the assay with STK36 is recorded as 4%; in the assay on STK39 it was 11%; in the assay with SYK, 0%; in the assay with SgK110 it was 0%; with TAK1, 0%; in the assay on TAOK1, 0%. The “%Inh” value turned out to be 34% in the assay with TAOK2; 0% with TAOK3; 39% in the assay with TBK1; 5% in the assay with TEC; 17% in the assay on TESK1; 9% with TGFBR1. Further, the “%Inh” value in the assay on TGFBR2 was determined as 0%; in the assay on TIE1, 16%; with TIE2, 14%; with TLK1, 0%; with TLK2, 3%; in the assay on TNIK, 9%. In addition, the “%Inh” value in the assay on TNK1 was 55%; in the assay with TNK2 it was 4%.

Take `CN(c1ccc(NC(=O)Nc2cc(C(F)(F)F)ccc2F)cc1)c1ccnc(Nc2ccc(S(N)(=O)=O)cc2)n1` [GW809893]: the “%Inh” value with STK36 is on record as 0%; in the assay with STK39, 0%; in the assay on SYK it was 91.9%; in the assay with SgK110 it was 0%; in the assay with TAK1, 60%; in the assay with TAOK1 it was 53%. Moreover, the “%Inh” value with TAOK2 was 86%; in the assay with TAOK3, 79%; in the assay on TBK1, 29%; in the assay with TEC, 0%; with TESK1 it was 75%; with TGFBR1, 0%. Besides, the “%Inh” value is 6% with TGFBR2; 94.3% in the assay with TIE1; 99.6% in the assay with TIE2; 0% in the assay with TLK1; 0% in the assay on TLK2; 81% with TNIK. Further, the “%Inh” value with TNK1 is listed as 54%; in the assay on TNK2, 0%.

`Cl.NC(=O)c1cccc(Nc2nccc(Nc3ccc(Oc4c(Cl)cccc4Cl)c(Cl)c3)n2)c1` [GW659009]: the “%Inh” value was determined as 0% in the assay with STK36; 0% with STK39; 0% with SYK; 0% in the assay on SgK110; 1% in the assay with TAK1; 9% with TAOK1. The “%Inh” value with TAOK2 is 0%; in the assay on TAOK3 it was 8%; in the assay with TBK1, 0%; in the assay with TEC it was 0%; in the assay with TESK1, 0%; with TGFBR1 it was 0%. The “%Inh” value was 29% with TGFBR2; 33% in the assay with TIE1; 0% in the assay with TIE2; 0% with TLK1; 0% in the assay on TLK2; 0% in the assay with TNIK. The entries for the “%Inh” value with TNK1 and with TNK2 were 36% and 0%, respectively.

Turning to `Cn1cc(-c2ccc3c(c2)CCN3C(=O)Cc2cccc(Cl)c2)c2c(N)ncnc21` [GSK2606590], the “%Inh” value turned out to be 0% in the assay on STK36; 9% in the assay on STK39; 38% with SYK; 0% in the assay with SgK110; 42% in the assay on TAK1; 0% with TAOK1. For the same compound, the “%Inh” value in the assay with TAOK2 came out at 0%; in the assay with TAOK3 it was 0%; in the assay with TBK1, 27%; with TEC, 4%; with TESK1, 52%; in the assay on TGFBR1, 0%. Also, the “%Inh” value turned out to be 0% in the assay with TGFBR2; 92.3% in the assay with TIE1; 45% in the assay with TIE2; 0% in the assay on TLK1; 0% with TLK2; 7% in the assay on TNIK. Further, the “%Inh” value with TNK1 is reported as 11%; in the assay on TNK2 it was 0%.

With `CNC(=O)c1ccccc1Nc1nc(Nc2ccc(N3CCOCC3)cc2)ncc1Cl.Cl` [GSK1576028], the “%Inh” value with STK36 is 85%; in the assay on STK39 it was 54%; with SYK, 87%; with SgK110, 90.5%; in the assay with TAK1, 96.1%; in the assay with TAOK1 it was 98.8%. In addition, the “%Inh” value was 83% with TAOK2; 94.2% with TAOK3; 93.1% with TBK1; 99% in the assay on TEC; 26% in the assay on TESK1; 93% in the assay with TGFBR1. For the same compound, the “%Inh” value with TGFBR2 is listed as 0%; in the assay with TIE1 it was 100%; in the assay on TIE2, 97.9%; in the assay on TLK1 it was 52%; in the assay with TLK2 it was 57%; in the assay with TNIK, 76%. The “%Inh” value in the assay on TNK1 is given as 100%; in the assay with TNK2 it was 98.2%.

As to `CN1CCN(CCCNc2nccc(-c3c(-c4ccc(F)cc4)nn4cc(C(F)(F)F)ccc34)n2)CC1` [GW621581], the “%Inh” value was found to be 97.6% in the assay on STK36; 3% in the assay on STK39; 10% with SYK; 0% in the assay with SgK110; 0% in the assay with TAK1; 4% in the assay on TAOK1. Also, the “%Inh” value with TAOK2 stood at 0%; with TAOK3 it was 8%; with TBK1, 0%; with TEC it was 0%; in the assay on TESK1, 10%; in the assay on TGFBR1 it was 72%. Moreover, the “%Inh” value is recorded as 44% in the assay with TGFBR2; 16% in the assay with TIE1; 9% with TIE2; 2% in the assay on TLK1; 0% in the assay on TLK2; 24% in the assay with TNIK. For the same compound, the “%Inh” value with TNK1 and in the assay with TNK2 was 0% in each case.

With `O=C(Nc1cccc(-c2nn3ccccc3c2-c2ccnc(Nc3cccc(F)c3)n2)c1)c1c(F)ccc(F)c1Cl` [GSK357952], the “%Inh” value is 99.3% with STK36; 35% with STK39; 16% with SYK; 0% with SgK110; 0% in the assay with TAK1; 33% with TAOK1. The “%Inh” value with TAOK2 turned out to be 0%; in the assay on TAOK3, 34%; in the assay on TBK1 it was 3%; in the assay with TEC it was 60%; in the assay on TESK1, 0%; with TGFBR1, 2%. The “%Inh” value with TGFBR2 is recorded as 19%; in the assay with TIE1, 48%; in the assay on TIE2, 22%; in the assay on TLK1, 0%; with TLK2, 0%; in the assay with TNIK it was 0%. Moreover, the “%Inh” value amounted to 91.6% in the assay on TNK1 and 21% in the assay with TNK2.

For the compound `COc1cc(Nc2nccc(-c3c(-c4cccc(NC(=O)c5c(F)cccc5F)c4)nn4ncccc34)n2)cc(OC)c1OC` [GSK327238], the “%Inh” value in the assay with STK36 was 100%; in the assay with STK39, 13%; in the assay on SYK, 74%; in the assay with SgK110 it was 69%; in the assay with TAK1 it was 15%; in the assay on TAOK1, 58%. The “%Inh” value in the assay on TAOK2 is 39%; in the assay with TAOK3, 63%; in the assay with TBK1, 12%; in the assay with TEC it was 95.2%; in the assay on TESK1, 51%; in the assay with TGFBR1 it was 1%. Also, the “%Inh” value in the assay on TGFBR2 is recorded as 11%; in the assay with TIE1, 90.6%; in the assay on TIE2, 96.9%; in the assay with TLK1 it was 42%; in the assay on TLK2 it was 12%; with TNIK, 80%. The results for the “%Inh” value in the assay with TNK1 and in the assay on TNK2 were 100% and 69%, respectively.

For the compound `COc1cccc(-c2ccc3c(NC(=O)C4CC4)n[nH]c3n2)c1` [SB-710903], the “%Inh” value is given as 0% in the assay with STK36; 17% in the assay on STK39; 19% in the assay with SYK; 0% in the assay with SgK110; 0% with TAK1; 30% in the assay with TAOK1. The “%Inh” value in the assay with TAOK2 is on record as 4%; with TAOK3, 0%; with TBK1, 13%; with TEC, 0%; in the assay with TESK1, 36%; in the assay with TGFBR1, 27%. The “%Inh” value in the assay with TGFBR2 is 0%; with TIE1, 0%; with TIE2, 0%; with TLK1, 3%; in the assay with TLK2, 0%; in the assay with TNIK it was 82%. In addition, the results for the “%Inh” value with TNK1 and in the assay with TNK2 were 0% and 9%, respectively.
